Bioassay records: PubChem BioAssay, National Center for Advancing Translational Sciences (NCATS)
Shown are actives, neighbours in structure and some others; about 20% of the full set was active somewhere.
Pf growth 96h: inhibits malaria parasite growth, 96 h | P. falciparum luciferase reporter growth, 96 h | Potency, µM (titrated, usually from 28.7 µM), hits mostly inhibitors | 320,000 compounds, 6.9% hits | AID 504834
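Readout is luminescence from an integrated firefly luciferase in P. falciparum. Red cells, 2% hematocrit and 0.05% parasitemia final, were cultured with compound through two parasite generations (96 hours) at 37 C, 5% CO2.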
HCMV inh: blocks human cytomegalovirus replication | HFF cells, HCMV-luciferase reporter, 72 h; stronger effect = lower value | activity change, negative = inhibition, % at 57.5 µM | 410,000 compounds, 4.5% hits; in the data active = activity change below about -60%; inconclusive = no clear call, values can overlap the other calls; inactive = above about -39%
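Luciferase read-out from HCMV-luciferase-infected HFFs (MOI 1 PFU/cell) 72 h post infection at 37C; compounds added after 16 h cell attachment; activity normalized between buffer-only basal and Salinomycin (10uM) inhibitor controls.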
Shiga toxin inh: Shiga toxin inhibition | Vero cells, Shiga toxin protein synthesis inhibition reporter | inhibition, % at 38.7 µM | 290,000 compounds, 9.2% hits; in the data active = inhibition mostly above about 28%, no sharp cut-off; inactive = mostly below about 43%
Pf growth 48h: inhibits P. falciparum growth in the first generation, 48 h; P. falciparum luciferase growth in erythrocytes, 48 h; Potency, µM (top dose mostly 28.7 µM), usual class: inhibitors; 310,000 compounds, 5.9% hits; AID 504832
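Luminescence readout; reporter = integrated firefly luciferase in P. falciparum. RBC culture at 2% hematocrit, 0.1% parasitemia final, 37 C/5% CO2; decreased signal taken as growth inhibition.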
CHX counter: counter-screen hit for Shiga toxin inhibitors, cycloheximide; 300,000 compounds, 12% hits; max response, %; cell reporter, cycloheximide protein synthesis inhibition counterscreen; in the data active = max response mostly above about 13%, no sharp cut-off; inactive = mostly below about 14%; also: read at 38.3 µM for the half of the compounds with a filed dose
Large screens that a line does not name were inactive. Unless noted, calls follow the shape of the dose curve; as a rule, active = well fitted inhibition curve with a large enough effect; inconclusive = small, poorly fitted or top-dose-only effect, or another doubt; inactive = no such curve, though single readings can be large or run the other way.

COc1ccc(/C=C/C(=O)Nc2ccccc2C(=O)O)cc1OC	Pf growth 96h inconclusive, HCMV inh -81
CC(CN1CCOCC1)OC(=O)/C=C/c1ccccc1 (centres undefined)	Shiga toxin inh 84, CHX counter 44
C/C(CCc1ccc2c(c1)OCO2)=N\NC(=O)c1ccccc1Cl	CHX counter 23.7
Cc1ccc(NC(=O)CN(C)S(=O)(=O)c2ccc(Br)s2)cc1F	Shiga toxin inh 44, CHX counter 21
CCOc1ccc(-c2nc(N)ncc2-c2ccc(Cl)cc2)c(O)c1	Pf growth 96h inconclusive, HCMV inh inconclusive, Pf growth 48h 10.4µM
Cn1c(=O)c2[nH]c(N3CCN(c4ccccc4)CC3)nc2n(C)c1=O	none
O=C1C(Cl)=C(Nc2ccccc2O)C(=O)N1CCc1ccccc1	CHX counter 30.2
COc1ccc(-c2noc(-c3ccoc3C)n2)cc1	Pf growth 96h inconclusive, Shiga toxin inh 56.5, CHX counter 59.4
CCCSc1nnc2n(-c3cccc(C)c3)c(=O)c3c4c(sc3n12)CCCC4	none (no result: Pf growth 96h, Shiga toxin inh, Pf growth 48h, CHX counter)
Cc1ccccc1OCC(O)Cn1c2ccccc2c2ccccc21 (centres undefined)	Pf growth 96h 11.7µM, Pf growth 48h 8.28µM
O=C(CNS(=O)(=O)c1cccc(Cl)c1)Nc1ccc(-c2nc3ccccc3s2)cc1	Shiga toxin inh 43, CHX counter 34
Cc1ccc(CCNC(=O)C2CCN(S(=O)(=O)c3ccc4c(c3)CCC(=O)N4)CC2)cc1	none
Cc1cc(=O)oc2c(C)c(OC(C)C(=O)Nc3ccc(N4CCC(C)CC4)cc3)ccc12 (centres undefined)	Pf growth 96h 3.3µM, HCMV inh inconclusive, Pf growth 48h 7.4µM
N=c1ccn(Cc2ccccc2Cl)cc1	HCMV inh -85, Pf growth 48h 4.7µM (no result: Pf growth 96h)
CC1(C)Cc2cccc(OCC(=O)N3CCN(c4cccc(Cl)c4)CC3)c2O1	Pf growth 96h inconclusive, Pf growth 48h 4.7µM (no result: Shiga toxin inh, CHX counter)
CC(OC(=O)c1ccc2c(=O)n3c(nc2c1)CCCCC3)C(=O)Nc1ncc(Cl)cc1Cl (centres undefined)	none
COc1cc2nc(N3CCN(C(=O)[C@H]4COc5ccccc5O4)CC3)nc(N)c2cc1OC	Pf growth 96h 3.7µM, Pf growth 48h 3.7µM
CCn1nnnc1SCC(=O)Nc1ccc2c(c1)OCCO2	Pf growth 96h inconclusive, Shiga toxin inh 64, CHX counter 44
CC(=O)c1ccc(S(=O)(=O)N2CCN(c3ccccc3F)CC2)cc1	none
CN(C)S(=O)(=O)c1ccccc1C#N	none
CC(=O)c1ccc(S(=O)(=O)N(Cc2cc3cc4c(cc3[nH]c2=O)OCCO4)CC2CCCO2)cc1 (centres undefined)	Shiga toxin inh 93, CHX counter 37
O=C1C(=O)c2ccccc2C(O)=C1CCCCl	Pf growth 96h 1.9µM, Pf growth 48h 0.83µM (no result: HCMV inh)
CC1CCN(S(=O)(=O)c2ccc3nc(Nc4cccc(F)c4)ccc3c2)CC1	HCMV inh -102 (no result: Pf growth 96h, Shiga toxin inh, Pf growth 48h, CHX counter)
Cc1ccc(C)c(OCC(=O)NC2CCCCCC2)c1	CHX counter 27
CC1C(OC(=O)CCC(=O)NC(C)(C)CO)O[C@H]2OC3(C)CC[C@H]4[C@H](C)CCC1C24OO3 (some centres undefined)	Pf growth 96h inconclusive, Pf growth 48h inconclusive
O=C(O)c1ccc(/C=C2\SC(=Nc3ccccc3)N(c3ccccc3)C2=O)cc1	Pf growth 96h 0.294µM, HCMV inh inconclusive
CCOc1ccc(NC(=O)C(C)Sc2nnc(C)n2C)cc1 (centres undefined)	Pf growth 96h 13µM
COc1ccc(NC(=O)c2c(N)no[n+]2[O-])cc1	Pf growth 96h inconclusive, HCMV inh inconclusive, CHX counter 16
COc1ccc(C(C)NC(=S)NCc2ccc(F)cc2)cc1 (centres undefined)	Pf growth 48h inconclusive
O=C(NCCN1CCCc2ccccc21)C1CCC(=O)N(CCc2ccccc2)C1 (centres undefined)	none
COc1cccc(C2c3[nH]c4ccccc4c3C[C@H]3C(=O)N(c4ccccc4C(=O)NCCCN4CCOCC4)C(=O)N23)c1 (some centres undefined)	Pf growth 96h 12µM, Pf growth 48h 15µM
CC1(c2ccccc2)CC(C)(C)N2C(=O)C(=O)c3cccc1c32 (centres undefined)	Pf growth 48h 12µM
Cc1cccc(NC(=S)NC(=O)c2ccco2)n1	CHX counter 16
CN(C)c1ccc(NC(=O)c2ccc3nc[nH]c3c2)cc1	Shiga toxin inh 138, CHX counter 51
COc1ccccc1C(=O)NC(=O)COC(=O)CCNS(=O)(=O)c1ccccc1	none (no result: Shiga toxin inh, CHX counter)
O=C(C(=O)c1cccnc1)c1cccnc1	Pf growth 96h inconclusive
CC(C)(C)CN1CCN(CC#Cc2ccccc2)CC1CCO (centres undefined)	Pf growth 96h inconclusive, CHX counter 17
CCNC(=O)c1ccccc1SCc1ccccc1	Pf growth 96h inconclusive, HCMV inh inconclusive
Fc1cccc(F)c1-n1c(CN2CCOCC2)csc1=S	none
COC(=O)CSc1nnc2n(-c3ccccc3)c(=O)c3c4c(sc3n12)COC(C(C)C)C4 (centres undefined)	none (no result: Pf growth 96h, Shiga toxin inh, Pf growth 48h, CHX counter)
CCn1c(COC(=O)CNC(=O)c2ccccc2)nc2cc(S(=O)(=O)N(C)C)ccc21	none (no result: Shiga toxin inh, CHX counter)
O=C(NCC(=O)N1CCCCC1)c1sc2ccccc2c1Cl	none (no result: Shiga toxin inh, CHX counter)
COc1ccc(C2c3cc(OC)c(OC)cc3CCN2C(=O)c2ccccc2)cc1OC (centres undefined)	Pf growth 96h 2.1µM, Pf growth 48h inconclusive
CCOc1ccc(CNC(=O)CCCn2c(=O)c3cccn3c3cccnc32)cc1	none (no result: Pf growth 96h, Shiga toxin inh, Pf growth 48h, CHX counter)
O=C(/C=C/c1ccccc1)NC(N1CCOCC1)C(Cl)(Cl)Cl (centres undefined)	CHX counter 29.7
CCOC(=O)c1ccc(N2C(=O)c3[nH]nc(-c4ccc(OCC)cc4)c3C2c2ccc(OC)cc2OC)cc1 (centres undefined)	none (no result: Pf growth 96h, Shiga toxin inh, Pf growth 48h, CHX counter)
COc1cccc(C(=O)NC2CC3CCCC(C2)N3CC(=O)Nc2ccc(N(C)C)cc2)c1 (centres undefined)	Pf growth 96h 12µM, HCMV inh inconclusive, Pf growth 48h inconclusive
CCCCc1c(O)nc2ccccn2c1=O	Pf growth 96h 12µM, Pf growth 48h inconclusive
CC1CCCC(C)N1C(=O)c1cc(-c2ccc(Cl)c(Cl)c2)on1 (centres undefined)	none
O=C(Nc1ccccc1)Nc1ccc2c(c1)CCC2	Shiga toxin inh 155.7, CHX counter 81.4
COc1ccc(Cl)cc1S(=O)(=O)N(C)CC(=O)NCCCn1ccnc1	none
CCOC(=O)C(=NCCCN1CCOCC1)NNc1cccc(C(F)(F)F)c1	none
CCCCC1(Cc2ccc([N+](=O)[O-])cc2)C(=O)N(c2ccccc2)N(c2ccccc2)C1=O	Pf growth 96h inconclusive, HCMV inh -98, Pf growth 48h 4.1µM
CC(OC(=O)Cc1c[nH]c2ccccc12)C(=O)NC1(C#N)CCCCC1 (centres undefined)	none
O=C(CSCc1cccc(Br)c1)N=Nc1c(O)[nH]c2ccccc12	none
CN(CC(=O)NCCc1ccc(S(N)(=O)=O)cc1)Cc1ccc(Cl)cc1Cl	HCMV inh -86.3
Cc1cccc(NC(=O)CN(CC2CCCO2)C(=O)c2cc(S(=O)(=O)N(C)C)ccc2F)c1C (centres undefined)	none (no result: Pf growth 96h, Shiga toxin inh, Pf growth 48h, CHX counter)
